According to article PMC4552634, “A New Set of Chemical Starting Points with Plasmodium falciparum Transmission-Blocking Potential for Antimalarial Drug Discovery” (PLoS ONE, 2015):
Screen size: about 13,000 compounds; about 3,200 (25%) showed an effect of 50% or more. The list shows a part of the results.

test system: P. falciparum stage V gametocytes; design: BacTiter-Glo ATP luminescence viability of purified stage V gametocytes in 384-well plates, per cent inhibition versus DMSO; details: 48 h, 5 µM; inhibitor

SMILES | % Inhibition
COc1ccc(COc2c(OC)cc(Cc3cnc(N)nc3N)cc2OC)cc1 [TCMDC-138619] | 7.542%
N#Cc1ccc(NC(=NCCc2c[nH]c3ccccc23)Nc2ccc(-c3ccccc3)cc2)c(O)c1 [TCMDC-140211] | -66.19%
CCOC(=O)c1ccc(NC(=O)Nc2cccc(-c3ccc(-c4nc5ccc(C(F)(F)F)cc5[nH]4)cc3)c2)cc1 [TCMDC-133261] | -31.99%
N=c1n(Cc2ccc(Cl)cc2)c2ccccc2n1CC(O)c1ccc(Cl)c(Cl)c1 (stereo not drawn) [TCMDC-123813] | 91.34%
OC1(c2ccccc2)CCN(Cc2cccc(-c3c[nH]c4nc(NC5CCCC5)ncc34)c2)C1 (stereo not drawn) [TCMDC-133775] | -50.17%
Cn1cc(-c2ccccc2C(=O)O)c(=O)c2cc(Cl)ccc21 [TCMDC-123861] | 6.577%
COc1cc(OCCCCCCON2C(N)=NC(N)=NC2(C)C)cc(OC)c1OC [TCMDC-131371] | 3.006%
CCOC(=O)c1cn(CC)c2cc(OCc3ccccc3)ccc2c1=O [TCMDC-141680] | 0.3884%
CC(=O)Oc1ccc(C(=O)Oc2ccccc2C#CC#N)cc1OC(C)=O [TCMDC-138111] | 22.32%
COc1ccc2nccc([C@@H](O)CN3CCC(NC(=O)C(=O)c4c[nH]c5c(C)cccc45)CC3)c2c1 [TCMDC-141107] | -28.63%
CC(=O)Nc1ccc(C(=O)Nc2ccc(-c3cccc(-c4nc5ccc(F)cc5[nH]4)c3)cc2)cn1 [TCMDC-136822] | -42.62%
Cc1nc(N)nc(N)c1-c1ccc(Br)c([N+](=O)[O-])c1 [TCMDC-138071] | 1.652%
c1cc(Cc2ccc(Nc3c4ccccc4nc4ccccc34)cc2)cc(Nc2c3ccccc3nc3ccccc23)c1 [TCMDC-137793] | 84.71%
Nc1nnc(-c2ccc(Cl)c(Br)c2)c(N)n1 [TCMDC-137285] | -16.33%
CC(C)(C)c1ccc(CN2CCC(CNC(=O)c3cc(-c4ccccc4C(F)(F)F)cs3)C2)cc1 (stereo not drawn) [TCMDC-134441] | 105.6%
NC(Cc1ccc(Cl)cc1)=NCCN1CCCCCC1 [TCMDC-137727] | 39.5%
CCOc1cc2ncnc(Nc3ccc(OCc4ccccc4Br)c(OC)c3)c2cc1OCC [TCMDC-131938] | -6.786%
CN(Cc1ccc(-c2ccc(C(F)(F)F)cc2)cc1)C(=O)Cn1c(CCc2cccc(F)c2F)cc(=O)c2ccc(OCC3CCCN3C)cc21 (stereo not drawn) [TCMDC-141405] | 117.2%
Cc1ccc(S(=O)(=O)NC2CCN(c3ccnc4cc(Cl)ccc34)C2)cc1 (stereo not drawn) [TCMDC-133652] | 11.61%
CCc1c(CCNCCCCCCNCc2ccc3c(c2CC)OCO3)ccc(OC)c1OC [TCMDC-132068] | 92.52%
COc1cc(NC(=O)N2CCOC(CCN3CCC(c4ccccc4)CC3)(c3ccc(Cl)c(Cl)c3)C2)cc(OC)c1OC (stereo not drawn) [TCMDC-135349] | -27.1%
COc1cc(F)c2ncc(C#N)c(CCN3CCC(NCc4ccc5c(c4)OCCO5)CC3)c2c1 [TCMDC-135367] | 11.13%
Cc1ccc(CNC(=O)c2ccc(CN3CCCN(Cc4ccsc4)CC3)cc2)cc1 [TCMDC-136451] | 11.88%

SMILES | % Inhibition
N#Cc1ccc(CN2CCC(NC(=O)c3ccc(-c4nnc(-c5cccc6ccccc56)o4)cc3)CC2)cc1 [TCMDC-136131] | 6.646%
CCn1c(-c2nonc2N)nc2c(-c3cccc(NC(=O)Nc4ccccc4OC)c3)ncc(OCCCN)c21 [TCMDC-136190] | 111.9%
Cc1cc2c3c(N)nc(N)nc3ccc2n1C(C)C [TCMDC-137864] | -11.65%
CC[C@H]1CN2CC[C@H]1C[C@H]2[C@H](O)c1cc(-c2ccccc2F)nc2ccc(OC)cc12 [TCMDC-141193] | 19.12%
O=C(/C=C/c1ccc(Cl)c(Cl)c1)NCCCCCN1CCC(CCCNC(=O)Nc2ccc(C(F)(F)F)cc2)CC1 [TCMDC-139514] | 102.3%
COc1ccccc1-n1ccnc1SCC(=O)Nc1cccc(C(F)(F)F)c1 [TCMDC-123546] | 51.1%
CSc1cccc(NC(=O)Nc2ccc(I)c(OCCN(C)C)c2)c1 [TCMDC-139123] | 6.817%
Fc1ccc2nc(-c3ccc(-c4ccc(CNCCc5cccnc5)cc4)s3)[nH]c2c1 [TCMDC-132875] | -31.32%
Cc1cc(N(C)C)nc(Nc2ccc(NC(=O)Nc3ccccc3)cc2)n1 [TCMDC-124961] | -7.652%
COc1cccc(-c2ccc(C(=O)NC3CCN(Cc4ccc(C(C)(C)C)cc4)CC3)s2)c1 [TCMDC-134353] | -20.06%
Cc1[nH]c(C)c(-c2ccc(Oc3cc(Cl)cc(Cl)c3)cc2)c(=O)c1Cl [TCMDC-137391] | 69.19%
CN(C)CCOc1cccc(NC(=O)Nc2ccc(-c3ccccc3)cc2)c1 [TCMDC-139537] | 22.41%
COc1ccc(CC(=O)Nc2ccc(-c3cccc(-c4nc5c(C)cccc5[nH]4)c3)cc2)cc1O [TCMDC-132145] | -7.504%
CCOC(=O)c1ccc(NC(=O)Nc2ccc(-c3cccc(-c4nc5ccc(F)cc5[nH]4)c3)cc2)cc1 [TCMDC-133269] | -27.05%
CCc1ccc(N2C(=O)C3C(Cc4ccc(OC(C)(C)C)cc4)NC4(C(=O)N(Cc5ccccc5)c5ccc(F)cc54)C3C2=O)cc1 (stereo not drawn) [TCMDC-139770] | 11.03%
Cc1[nH]c2ccccc2c1C(=O)C(C)Sc1nnc(-c2ccccc2F)o1 (stereo not drawn) [TCMDC-125312] | 68.46%
CCCCNC[C@@H](O)[C@H](Cc1ccccc1)NC(=O)c1cc2c3c(c1)c(CC)cn3CCS(=O)(=O)N2C [TCMDC-135802] | 53.96%
Cc1ccc(CN(Cc2ccc(C(=O)N(C)C)cc2)Cc2ccc3c(c2)OCCO3)cc1C [TCMDC-136617] | 24.15%
Cc1ccc2nc(NC#N)[nH]c2c1 [TCMDC-131394] | 6.156%
CCOc1cc(C(=O)NCC2CCN(CC3CCCCC3)CC2)ccc1-c1nc2ccc(Cl)cc2[nH]1 [TCMDC-140914] | -32.49%
Cc1cc2nc(-c3ccc(/C=C/C(=O)NC4CCCCC4)cc3)[nH]c2cc1C [TCMDC-140435] | -5.542%
CCCCN1CCCN(Cc2cccc(NC(=O)c3ccc(-c4ccccc4)cc3)c2)CC1 [TCMDC-141844] | -70.1%
